Results filed as inconclusive are left out. Activity calls are given as the source filed them. The call rests on the fitted dose curve; in most records, active means well fitted inhibition curve with a large enough effect; inconclusive means small, poorly fitted or top-dose-only effect; inactive means flat fitted curve, though single readings scatter.
target: Calcium and integrin-binding protein 1 (Homo sapiens) (UniProt Q99828); assay: Primary qHTS for Identification of Calcium Integrin Binding Protein 1 (CIB1) Competitor (AID 1508620); conditions: CIB1-GST / FITC-alphaIIb peptide fluorescence polarization; series mostly up to 114 µM; activity change, negative = inhibition: at the top concentration; on activity change, negative = inhibition: top concentration of the series differs between compounds
Outline: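 Fluorescence polarization competition: GST-tagged CIB1 (1 uM final) preincubated with compound 15 min at room temperature, then FITC-labelled alphaIIb peptide (100 nM final) added. After 15 min at room temperature, polarization read at Ex 480/Em 540.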
On the % scale 0 is the no-effect control and ±100 the full control effect; potency means the concentration at half of the fitted maximal effect.

Chain of Calcium and integrin-binding protein 1 (Homo sapiens) (Q99828 whole entry, looked up): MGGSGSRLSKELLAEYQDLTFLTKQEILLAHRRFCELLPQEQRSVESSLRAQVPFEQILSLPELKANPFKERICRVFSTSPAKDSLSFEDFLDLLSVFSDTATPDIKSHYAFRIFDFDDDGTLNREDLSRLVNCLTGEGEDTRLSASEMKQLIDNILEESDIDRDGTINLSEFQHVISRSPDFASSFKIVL

Structure (SMILES)	activity change, negative = inhibition	Potency
CC(=O)Nc1ccc(S(=O)(=O)N2CCN(S(=O)(=O)c3ccc4c(c3)OCCO4)CC2)cc1	-14.7% (inactive)	–
COC(=O)c1ccccc1S(=O)(=O)Nc1cc(=O)c2ccccc2[nH]1	-2.79% (inactive)	–
CCCCN(C)C(=O)Cn1nc(-c2cccc(C)c2)ccc1=O	-0.981% (inactive)	–
Cc1csc(CNc2ncnc3ccc(-c4ccc5c(c4)OCCO5)cc23)c1	0.566% (inactive)	–
O=C(COC(=O)CNC(=O)c1ccccc1)Nc1cc(C(F)(F)F)ccc1Cl	-4.1% (inactive)	–
Clc1cccc(-c2ccc3ncnc(NCc4cccnc4)c3c2)c1	-1.78% (inactive)	–
CN1CCc2ccc3c4c2[C@]1(C)Cc1cccc(c1-4)OCO3	–	39.8 µM (active)
c1nc(NCc2ccc3c(c2)OCO3)c2cc(-c3ccoc3)ccc2n1	9.37% (inactive)	–
Cc1cc(NC(=O)Nc2nnc(-c3cccnc3)s2)ccc1Br	3.98% (inactive)	–
O=[S+]([O-])(c1c(F)cccc1F)N1CCN([S+](=O)([O-])c2c(F)c(F)c(F)c(F)c2F)CC1	10.4% (inactive)	–
O=C(Nc1ncc(Cc2ccc(C(F)(F)F)cc2)s1)c1ccc(-c2ccccc2)o1	2.56% (inactive)	–
Cc1csc(CNc2ncnc3ccc(-c4ccc5c(ccn5C)c4)cc23)c1	4.28% (inactive)	–
Nc1c(-c2ccncc2)cc[nH]c1=O	-16.6% (inactive)	–
Clc1ccccc1CSc1nc2ncc(Br)cc2[nH]1	0.461% (inactive)	–
Fc1cnc(-c2ccccc2C(F)F)nc1NCC1CCN(c2cnccn2)C1 (stereo not given)	-2.93% (inactive)	–
O=C(Nc1ccc(Cl)c(Cl)c1)Nc1ccnc(-c2ccncc2)n1	0.417% (inactive)	–
CCOC(=O)c1ccc(-n2cccc2/C=C2\NC(=O)NC2=O)cc1	-0.411% (inactive)	–
Cn1nnnc1Sc1ncnc2scc(I)c12	-9.98% (inactive)	–
O=C(NC1CCCc2c1cnn2-c1ccc(F)cc1F)c1ccncc1 (stereo not given)	3.27% (inactive)	–
CC(=O)Nc1sc2c(c1-c1ccccc1)CCNC2	-2.49% (inactive)	–

Structure (SMILES)	activity change, negative = inhibition	Potency
COc1ccc(-c2nc3ccccc3c(=O)n2Cc2ccc(CNC(=O)CO)cc2)cc1COc1ccc(NC(C)=O)cc1	-8.89% (inactive)	–
N#Cc1ccc(-c2ccc(C3Nc4ccccc4C(=O)N3O)o2)cc1 (stereo not given)	-7.59% (inactive)	–
c1nc(NCC2CC2)c2cc(-c3ccc4c(c3)OCO4)ccc2n1	6.57% (inactive)	–
COc1ccc(C(=O)OCC#CCSc2nnc(-c3cccc4ccccc34)o2)cc1	-0.271% (inactive)	–
COC(=O)c1ccc(-c2c(NC(C)=O)sc3c2CCNC3)cc1	-0.341% (inactive)	–
O=C(O)c1cccc(S(=O)(=O)N2CCN(S(=O)(=O)c3ccc4c(c3)OCCO4)CC2)c1	0.617% (inactive)	–
O=C1CCCC2=C1C(c1[nH]ncc1Cl)NC(=NCCc1ccc(O)cc1)N2 (stereo not given)	-1.63% (inactive)	–
Cc1ccc(Nc2nc(C#N)nc(NC3CCCC3)n2)cc1	3.33% (inactive)	–
CC1=C(C(=O)Nc2ccon2)C(c2ccccc2Br)N=C(Nc2nc3ccccc3o2)N1 (stereo not given)	-0.654% (inactive)	–
Cc1ccc(CNc2ncnc3ccc(-c4sc(C)nc4C)cc23)o1	-14.2% (inactive)	–
Cc1cc2c(s1)c1cnn(Cc3c(F)cccc3C(F)(F)F)c(=O)c1n2C	2.92% (inactive)	–
CC(=O)Nc1ccccc1OC1=N[S+](=O)([O-])c2ccccc21	2.47% (inactive)	–
Brc1ccc(-c2ccc(C3Nc4cccc5cccc(c45)N3)o2)cc1	-20.5% (inactive)	–
CN1C(=O)Cc2cc([S+](=O)([O-])N3CCN([S+](=O)([O-])c4c(F)cccc4F)CC3)ccc21	-7% (inactive)	–
COc1ccc(NC(=O)c2[nH]c(C)c(C(C)=O)c2C)cc1S(=O)(=O)Nc1ccc(C#N)cc1	1.89% (inactive)	–
Cc1noc(C)c1-c1ccc2ncnc(NCC3CCCCN3C)c2c1 (stereo not given)	-0.508% (inactive)	–
O=C(Cc1nnc(-c2ccncc2)s1)Nc1ccc(F)c(C(F)(F)F)c1	6.46% (inactive)	–
Cc1ccc(OCCn2c(CCNC(=O)c3ccc(Cl)cc3)nc3ccccc32)cc1	33% (inactive)	–
O=C(Nc1ccc(N2CCOCC2)nc1)c1cccs1	-3.64% (inactive)	–
O=S(=O)(c1cccc(Br)c1)N1CCN(S(=O)(=O)c2ccc3c(c2)OCCO3)CC1	0.419% (inactive)	–

Source: PubChem BioAssay (NCATS)
